The nature of the assay: qHTS assay for re-activators of p53 using a Luc reporter: Hit Validation with no p53 Expressed. The procedure, abridged: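 Counter-screen of primary hits in a cell line not transfected with p53, in Opti-MEM with 10% FBS; compounds at several concentrations (10 mM stock, 1:5; top 46.1 µM in well), 24 h at 37 deg C, 5% CO2. Luminescence read after 10 min with Amplite reagent.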
A general note: Quantitative high-throughput screening tests each substance at several concentrations.

Inconclusive results are not listed. A call without a number means that no potency is given here. Calls of active or inactive are those of the source. Calls follow the shape of the dose curve; as a rule, active = well fitted activation curve with a large enough effect; inconclusive = small, poorly fitted or top-dose-only effect; inactive = no such curve, though single readings can be large or run the other way.

Consider 101 molecules from PubChem BioAssay AID624331 (National Center for Advancing Translational Sciences (NCATS), 2012).
Potency is read from the fitted curve at half-maximal effect.

As for `CC12CCC(C(=O)N(CSC(=S)N/N=C\c3ccccc3O)C1=O)C2(C)C` (stereo unspecified), the Potency result was “inactive”. Under `CCOc1ccc(S(=O)(=O)c2c(C(=O)c3ccc(C)cc3)cnc3cc4c(cc23)OCCO4)cc1` stands “inactive”; under `NC(=NCc1ccccc1)c1cccc([N+](=O)[O-])c1`, “inactive”. Under `COCCSc1nnc(NC(=O)CCS(=O)(=O)c2ccccc2)s1` stands “inactive”; under `CN1CCN(C(=O)c2cc3ccccc3cc2O)CC1`, “inactive”. Under `CCc1nnc(NC(=O)C2Cc3ccccc3CN2S(=O)(=O)c2cccs2)s1` (stereo unspecified) stands “inactive”. Take `Cc1nc(NC(=O)c2csc3ccccc23)sc1C`: the Potency entry is “inactive”. Under `CC(=O)N1CCC(C(=O)Nc2ccc(S(=O)(=O)NCCc3ccccc3)cc2)CC1` stands “inactive”; under `c1ccc2sc(-c3ccc4c(c3)OCO4)nc2c1`, “inactive”; under `Cc1ccc(C(=O)OCC(=O)NCC2COc3ccccc3O2)cc1` (stereo unspecified), “inactive”.

With `Cc1ccc(-c2cc3nc(C)cc(NCc4ccco4)n3n2)cc1`, the Potency result is “inactive”. For the molecule `Cc1cc(N2CCCCC2)n2ncc(-c3ccc(Cl)cc3)c2n1`, the Potency entry was “inactive”. Consider `COc1ccc2c(c1)CCC/C2=N\NC(=O)c1ccoc1C`, for which the Potency result was “inactive”. Regarding `O=C(Nc1ccccc1N1CCCCC1)c1ccc([N+](=O)[O-])o1`, the Potency entry is “inactive”. Under `Cc1ccc(C(=O)Nc2ccc(Cl)cn2)cc1` stands “inactive”; under `Cc1ccccc1OCC(=O)Nc1cccc2nsnc12`, “inactive”; under `COc1cc(NC(=O)CN2C(=O)COc3ccc(S(=O)(=O)N4CCCC4)cc32)cc(OC)c1`, “inactive”. As to `COc1ccc(NC(=O)c2ccccc2)cc1`, the Potency entry is “inactive”.

`COc1ccccc1-c1c(C)nn2c(C)c(C(C)=O)cnc12`: the Potency entry is “inactive”. The value for `O=C(/C=C/c1ccco1)NC(=S)Nc1cc(-c2nc3ccccc3s2)ccc1Cl` was “inactive”; that for `Cc1cs/c(=N/C(=S)Nc2ccccc2)n1C` was 1300 nM (active); that for `N#Cc1cnc(Oc2ccc(Cl)cc2)nc1N` was “inactive”. Under `O=C(Nc1ccc(NC(=O)C23CC4CC(CC(C4)C2)C3)cn1)c1ccco1` stands “inactive”; under `C(=C\c1nc(-c2ccccc2)no1)/c1ccccc1`, “inactive”.

On to `Cc1noc(C)c1C(=O)Nc1nc(-c2ccc(F)cc2)cs1`, for which the Potency entry is “inactive”. Under `Cc1ccc(C)c(OCC(O)CN2C(C)CCCC2C)c1` (stereo unspecified) stands “inactive”; under `COc1ccc(NC(=S)NC(=NS(=O)(=O)c2ccc(Cl)cc2)c2ccccc2)cc1`, “inactive”. Under `COc1ccc(/C(C)=N/Nc2nccnc2Cl)cc1` stands “inactive”. `CN(C)c1ccc(CNC2CC(C)(C)NC(C)(C)C2)cc1`: the Potency entry was “inactive”. Take `Nc1c(C(=O)c2ccc(Br)cc2)oc2ccccc12`: the Potency result was “inactive”. Under `N#CCc1nc(CSc2nc3ccccc3s2)cs1` stands “inactive”; under `O=C(NCc1ccc(-c2nc3ccccc3s2)cc1)c1cc2ccccc2o1`, “inactive”; under `c1ccc2nc(-c3ccc(N4CCOCC4)cc3)ccc2c1`, “inactive”. Under `CCOC(=O)N(Cc1ccccc1)C(C(=O)O)C(C(=O)O)N(Cc1ccccc1)C(=O)OCC` (stereo unspecified) stands “inactive”; under `O=C(Nc1ccc(Cl)cc1)Nc1nnc(SCc2ccccc2)s1`, “inactive”. On to `COCCn1c(SCC(=O)Nc2ccc(N3CCOCC3)cc2)nc2ccccc21`, for which the Potency result was “inactive”. With `CC(C)(C)c1nnc(N/N=C/c2cc(Br)ccc2O)n(N)c1=O`, the Potency entry is “inactive”.

For `COc1cccc(/C=N/NC(=O)c2nc(-c3ccccc3)cc(-c3ccccc3)n2)c1O`, the Potency result is “inactive”. The value for `C=CCNC(=S)N/N=C(\C)c1ccccn1` was “inactive”; that for `Cc1nc(SCC(=O)Nc2nccs2)c(C#N)c(C)c1C` was “inactive”; that for `Cn1c(=N)n(CC(=O)c2ccc(Cl)c(Cl)c2)c2ccccc21` was “inactive”. For the molecule `O=C(N/N=C/c1cccc(F)c1)NC1CCCCC1`, the Potency entry was “inactive”. The value for `Fc1cc(NCc2ccccc2)nc(NCc2ccccc2)n1` was “inactive”; that for `O=C(/C=C/Nc1ccccc1C(=O)O)c1cccs1` was “inactive”. Under `COc1ccc(N2COC3c4cccc5cccc(c45)C32)cc1` (stereo unspecified) stands “inactive”; under `O=C(NCCOc1ccccc1F)c1cc(F)c(F)cc1Cl`, “inactive”. As to `COc1cc(N=c2c([N+](=O)[O-])nn(-c3ccc4c(c3)OCCO4)n2O)cc(OC)c1`, the Potency entry was “inactive”. Take `Cc1ccc(NC(CC(=O)c2ccccc2)c2ccc(F)cc2)cc1` (stereo unspecified): the Potency result was “inactive”. Under `O=C(NCCC1=CCCCC1)c1ccc(F)c(S(=O)(=O)N2CCOCC2)c1` stands “inactive”; under `CCc1ccc(N=c2c([N+](=O)[O-])nn(-c3ccccc3)n2O)cc1`, “inactive”.

In the case of `CC(=O)Nc1ccc2oc(-c3ccccc3Br)nc2c1`, the Potency entry was “inactive”. The value for `Cn1ncc([N+](=O)[O-])c1C(=O)Nc1ccc(C2CCCCC2)cc1` was “inactive”; that for `Cc1ccc(-n2c(C)cc(C(=O)CSc3nnc4ccccn34)c2C)cc1` was 731 nM (active). With `Cc1cc(Oc2ccccc2)nc(-c2ccccc2O)n1`, the Potency entry was “inactive”.

For `Cc1ccc(NC(=O)/C(Cl)=C/c2ccccc2)cc1C`, the Potency entry was “inactive”.

Consider `O=C(/C(=C\c1ccccc1)c1nc2ccccc2[nH]1)c1ccc(Cl)cc1`, for which the Potency entry is “inactive”.

Regarding `C/C(CC(C)C)=N\NC(=O)Nc1ccccc1`, the Potency entry was “inactive”. The value for `CC(=O)c1cccc(NS(=O)(=O)N(C)C)c1` was “inactive”; that for `CCN1CCN(/C=N/c2nc3c(s2)CCCC3)CC1` was “inactive”; that for `C#CC(C)(CC)NC(=O)Cn1nnc(-c2ccc(S(C)(=O)=O)cc2)n1` (stereo unspecified) was “inactive”. Under `Cc1ccc(C(=O)NC2CC2)cc1S(=O)(=O)N1CCOCC1` stands “inactive”. Under `CCn1c(C)nc2cc(C(=O)NNC(=O)c3ccc(C)cc3)ccc21` stands “inactive”. Take `CC(C)CCn1cnc2c(cnn2-c2ccc(F)cc2)c1=O`: the Potency entry was “inactive”. The value for `O=c1c2ccccc2oc2nc(-c3ccco3)n(-c3ccccc3)c(=O)c12` was “inactive”; that for `COCCCN(C(C)=O)c1nc(-c2ccc(OC)cc2)cs1` was “inactive”; that for `COc1ccc2c(c1)Cc1sc(NC(C)=O)nc1-2` was “inactive”.

Turning to `Cc1occc1C(=O)NN=C1C2CC3CC(C2)CC1C3`, the Potency entry is “inactive”.

As for `COc1ccc(CNC(=O)NC2CCCCC2)cc1`, the Potency result was “inactive”. The value for `O=C(NCc1ccco1)c1noc2c1CCCC2` was “inactive”; that for `O=C(Nc1ccc2c(c1)OCO2)c1cc(Cl)ccn1` was “inactive”; that for `C/C(=N\NC(=O)c1ccccc1)c1ccc(NC(=O)c2cccs2)cc1` was “inactive”. The value for `CC(C)c1ccc(NC(=S)NN2CCOCC2)cc1` was “inactive”; that for `CCOc1ccc2cc(C#N)c(SCC(=O)OC)nc2c1` was “inactive”. Take `O=C(NOCc1ccccc1)c1ccccc1`: the Potency entry is “inactive”. Take `CN1CCN(c2ncnc3c2cnn3-c2ccc(Cl)cc2)CC1`: the Potency result is “inactive”. Under `Clc1ccc(Nc2nc(-c3cccs3)cs2)nc1` stands “inactive”; under `Cc1ccc(N2C(=O)c3ccccc3C2C(=O)c2cc(C)ccc2O)cc1` (stereo unspecified), “inactive”.

As to `C=CCn1c(P(C)(=O)O)nc2ccccc21`, the Potency entry was “inactive”. The value for `Cc1ccsc1/C=N/Nc1nc2ccccc2[nH]1` was “inactive”.

As to `Nc1nc2ccc(N3CCOCC3)cc2s1`, the Potency result was “inactive”. The value for `O=C(Nc1nc2c(s1)CCCC2)C1COc2ccccc2O1` (stereo unspecified) was “inactive”. The value for `CN(C)c1ccc(/C=N/Nc2nncc3ccccc23)cc1` was “inactive”; that for `Cc1ccc(C)c(N2CCN(C(=O)CCc3nc(-c4ccccc4C(F)(F)F)no3)CC2)c1` was “inactive”. Under `O=C(COC(=O)c1cn(-c2ccccc2)nc1-c1ccc(F)cc1)Nc1ncc(Cl)cc1Cl` stands “inactive”. For `Cc1csc2nc(COC(=O)c3cccc(N(C)C)c3)cc(=O)n12`, the Potency entry is “inactive”. `Cc1cc(C)nc(CC(N)=O)n1`: the Potency result was “inactive”. As for `CN(C)C(=O)c1ccc2c(c1[N+](=O)[O-])C(=O)c1ccccc1C2=O`, the Potency entry was “inactive”. The value for `CCCCn1c(O)c(N=Nc2ccccc2O)c2ccccc21` was “inactive”; that for `Cc1ccc(C(=O)c2cc([N+](=O)[O-])ccc2N2CCCCC2)cc1C` was “inactive”. Under `COCC(=O)Nc1nnc(COc2ccccc2)s1` stands “inactive”; under `NC(=O)c1cc2ccc(O)cc2oc1=Nc1ccccc1`, “inactive”; under `CC(/C=N/Nc1nc2ccccc2[nH]1)=C\c1ccccc1`, 116 nM (active). Under `O=C(Nc1ccccc1Br)c1ccc(OC(=S)N2CCOCC2)cc1` stands “inactive”. With `OC(COc1ccc2cc(Br)ccc2c1)CN1CCCC1` (stereo unspecified), the Potency entry was “inactive”. The value for `CN(C)CCCn1c(SCC(=O)Nc2nccs2)nnc1-c1ccncc1` was “inactive”. Under `CCC(=O)Nc1ccc2oc(-c3cccc(C)c3)nc2c1` stands “inactive”; under `COc1ccc(NC(=O)/C(=C\c2ccc3c(c2)OCO3)NC(C)=O)cc1`, “inactive”. The value for `N=C1C(c2nc3ccccc3s2)=C(O)CN1Cc1ccccc1` was “inactive”; that for `CN(C)CCN(CC1CCCN(Cc2ccccc2F)C1)C(=O)c1ccc(F)cc1` (stereo unspecified) was “inactive”. In the case of `N#C/C(=C/c1cccnc1)c1ccccc1`, the Potency result was “inactive”. The value for `NS(=O)(=O)c1ccc(CCNCc2cccnc2)cc1` was “inactive”.
